# According to PubChem BioAssay (NCI):
# This is part of a sample that, as a whole, favours compounds with a hit. Of some 79,000 tested, about 15% had one in any assay. Unmarked numbers belong to inactive results. The source made the active and inactive calls. Cut-off read from the data, not from the text of the source: active = growth inhibition above about 70%; inactive = the rest.
# Key:
# [1] = NCI Yeast Anticancer Drug Screen. Data for the rad52 strain (AID 147);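 note: 0% = growth of vehicle-treated control cultures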; details: S. cerevisiae rad52 mutant growth inhibition, stronger effect = higher value
# How it was run: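 Compounds are applied to a genetically defined yeast strain lacking normal DNA damage repair, and inhibition of growth is expressed relative to cultures given vehicle only.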
# [2] = NCI Yeast Anticancer Drug Screen. Data for the wt1 strain (AID 149);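 note: 0% = growth of vehicle-treated wt1 cultures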; details: S. cerevisiae wt1 strain (SPY 50644) growth inhibition, stronger effect = higher value
# How it was run: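 Growth inhibition read against vehicle controls after compound exposure of the wt1 yeast strain.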
# [3] = NCI Yeast Anticancer Drug Screen. Data for the rad50EPP+ strain (AID 151);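 note: 0% = growth of vehicle-treated control cultures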; details: S. cerevisiae rad50 mutant strain, stronger effect = higher value
# How it was run: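 Compounds were applied to the rad50EPP+ yeast strain, which bears a defined DNA repair alteration, and growth inhibition was determined relative to vehicle-treated cultures.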
# [4] = NCI Yeast Anticancer Drug Screen. Data for the mgt1 strain (AID 153); details: S. cerevisiae mgt1 mutant growth inhibition, stronger effect = higher value
# How it was run: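 Strain: mgt1 yeast, one of a set carrying defined DNA damage repair or cell cycle control alterations. Compound-treated growth compared with vehicle.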
# [5] = NCI Yeast Anticancer Drug Screen. Data for the rad50 strain (AID 155);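 note: 0% = growth of vehicle-only cultures of the same strain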; details: S. cerevisiae rad50 strain growth inhibition, stronger effect = higher value
# How it was run: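 Readout: growth inhibition relative to vehicle-treated cultures. Compound exposure was carried out in a genetically defined yeast strain deficient in DNA damage repair.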
# [6] = NCI Yeast Anticancer Drug Screen. Data for the mec2-1 strain (AID 157); details: S. cerevisiae mec2-1 strain, stronger effect = higher value
# How it was run: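 Strain: mec2-1 (DNA repair/cell cycle alteration). Compound exposure, then growth measured; inhibition expressed relative to vehicle.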
# [7] = NCI Yeast Anticancer Drug Screen. Data for the rad14 strain (AID 159);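 note: 0% = growth of vehicle-treated control cultures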; details: S. cerevisiae rad14 strain growth inhibition, stronger effect = higher value
# How it was run: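 Growth inhibition vs vehicle controls; genetically altered yeast strain (DNA damage repair defect) treated with test compounds.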
# [8] = NCI Yeast Anticancer Drug Screen. Data for the sgs1 mgt1 strain (AID 161);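 note: 0% = growth of cultures given vehicle only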; details: S. cerevisiae sgs1 mgt1 strain, stronger effect = higher value
# How it was run: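 Genetically altered yeast, compound exposure, growth inhibition relative to vehicle.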
# [9] = NCI Yeast Anticancer Drug Screen. Data for the CLN2oe strain (AID 163);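 note: 0% = growth of vehicle-only control cultures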; details: S. cerevisiae CLN2oe strain, stronger effect = higher value
# How it was run: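 Growth of a genetically modified yeast strain is measured after compound exposure and compared with cultures given vehicle alone.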
# [10] = NCI Yeast Anticancer Drug Screen. Data for the cln2 rad14 strain (AID 165);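 note: 0% = growth equal to vehicle treated cultures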; details: S. cerevisiae cln2 rad14 strain, stronger effect = higher value
# How it was run: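 Compounds are applied to the cln2 rad14 yeast strain, and growth is then compared with that of vehicle-treated cultures to give inhibition.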
# [11] = NCI Yeast Anticancer Drug Screen. Data for the bub3 strain (AID 167); details: S. cerevisiae bub3 mutant strain, stronger effect = higher value
# How it was run: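 Readout: yeast growth inhibition, expressed relative to vehicle-only wells. The test organism is a mutant strain from a panel with lesions in DNA repair or checkpoint genes.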
# [12] = NCI Yeast Anticancer Drug Screen. Data for the wt2 strain (AID 169);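 note: 0% = growth of vehicle-treated yeast cultures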; details: S. cerevisiae wt2 strain growth inhibition, stronger effect = higher value
# How it was run: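 This strain belongs to a panel of yeast strains with defined genetic alterations in DNA damage repair or cell cycle control. Compounds are applied, and growth inhibition is measured against vehicle-treated cultures.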
# [13] = NCI Yeast Anticancer Drug Screen. Data for the mlh1 strain (AID 171);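 note: 0% = growth of vehicle-treated control cultures of the same strain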; details: S. cerevisiae mlh1 strain growth inhibition, stronger effect = higher value
# How it was run: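 Growth of the mutant yeast strain after compound exposure, expressed as inhibition relative to vehicle-only controls.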
# [14] = NCI Yeast Anticancer Drug Screen. Data for the sgs1 strain (AID 173);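 note: 0% = growth of vehicle-only control cultures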; details: S. cerevisiae sgs1 mutant, stronger effect = higher value
# How it was run: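 Growth of a yeast strain bearing a defined genetic alteration is measured after compound treatment. Inhibition is expressed relative to vehicle-only controls.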
# [15] = NCI Yeast Anticancer Drug Screen. Data for the mlh1 rad18 strain (AID 175); details: S. cerevisiae mlh1 rad18 strain growth inhibition, stronger effect = higher value
# How it was run: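 Read-out is yeast growth inhibition, calculated against vehicle-only controls. The compound was applied to a strain engineered with DNA damage repair alterations.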
# [16] = NCI Yeast Anticancer Drug Screen. Data for the rad18 strain (AID 177); details: S. cerevisiae rad18 mutant growth inhibition, stronger effect = higher value
# How it was run: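 Growth of the mutant yeast strain after compound exposure, normalised to vehicle-only cultures.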
# [17] = at 5.0 µM (retest, dose inferred, filed as 0.5)
# [18] = at 50.0 µM (retest, dose inferred, filed as 5.0)
smiles,measurement,setting,value
COc1oc(C(=O)NC2CCCCC2)c(-c2ccc(Cl)cc2)c1S(=O)(=O)c1ccccc1,growth inhibition,[1]; at 1.2 µM,-5%
same,growth inhibition,[1]; at 3.7 µM,7%
same,growth inhibition,[1]; at 11.0 µM,56%
same,growth inhibition,[1]; at 33.0 µM,87% (active)
same,growth inhibition,[1]; at 100.0 µM,84% (active)
same,growth inhibition,[2]; at 1.2 µM,-19%
same,growth inhibition,[2]; at 3.7 µM,-5%
same,growth inhibition,[2]; at 11.0 µM,68%
same,growth inhibition,[2]; at 33.0 µM,91% (active)
same,growth inhibition,[2]; at 100.0 µM,87% (active)
same,growth inhibition,[3]; at 1.2 µM,-22%
same,growth inhibition,[3]; at 3.7 µM,-19%
same,growth inhibition,[3]; at 11.0 µM,-18%
same,growth inhibition,[3]; at 33.0 µM,-5%
same,growth inhibition,[3]; at 100.0 µM,-11%
same,growth inhibition,[4]; at 1.2 µM,-21%
same,growth inhibition,[4]; at 3.7 µM,-17%
same,growth inhibition,[4]; at 11.0 µM,60%
same,growth inhibition,[4]; at 33.0 µM,89% (active)
same,growth inhibition,[4]; at 100.0 µM,86% (active)
same,growth inhibition,[5]; at 1.2 µM,-29%
same,growth inhibition,[5]; at 3.7 µM,-2%
same,growth inhibition,[5]; [17],64%
same,growth inhibition,[5]; at 11.0 µM,48%
same,growth inhibition,[5]; at 33.0 µM,83% (active)
same,growth inhibition,[5]; [18],92% (active)
same,growth inhibition,[5]; at 50.0 µM,75.1% (active)
same,growth inhibition,[5]; at 100.0 µM,78% (active)
same,growth inhibition,[6]; at 1.2 µM,1%
same,growth inhibition,[6]; at 3.7 µM,3%
same,growth inhibition,[6]; [17],22%
same,growth inhibition,[6]; at 11.0 µM,70% (active)
same,growth inhibition,[6]; at 33.0 µM,92% (active)
same,growth inhibition,[6]; [18],91% (active)
same,growth inhibition,[6]; at 50.0 µM,78.8% (active)
same,growth inhibition,[6]; at 100.0 µM,88% (active)
same,growth inhibition,[7]; at 1.2 µM,-22%
same,growth inhibition,[7]; at 3.7 µM,-17%
same,growth inhibition,[7]; at 11.0 µM,23%
same,growth inhibition,[7]; at 33.0 µM,82% (active)
same,growth inhibition,[7]; at 100.0 µM,74% (active)
same,growth inhibition,[8]; [17],-10%
same,growth inhibition,[8]; [18],88% (active)
same,growth inhibition,[8]; at 50.0 µM,78.2% (active)
same,growth inhibition,[9]; at 1.2 µM,-1%
same,growth inhibition,[9]; at 3.7 µM,0%
same,growth inhibition,[9]; at 11.0 µM,30%
same,growth inhibition,[9]; at 33.0 µM,91% (active)
same,growth inhibition,[9]; at 100.0 µM,83% (active)
same,growth inhibition,[10]; [17],15%
same,growth inhibition,[10]; [18],87% (active)
same,growth inhibition,[10]; at 50.0 µM,76.9% (active)
same,growth inhibition,[11]; at 1.2 µM,-18%
same,growth inhibition,[11]; at 3.7 µM,-25%
same,growth inhibition,[11]; [17],8%
same,growth inhibition,[11]; at 11.0 µM,47%
same,growth inhibition,[11]; at 33.0 µM,90% (active)
same,growth inhibition,[11]; [18],88% (active)
same,growth inhibition,[11]; at 50.0 µM,72.5% (active)
same,growth inhibition,[11]; at 100.0 µM,84% (active)
same,growth inhibition,[12]; at 1.2 µM,-1%
same,growth inhibition,[12]; at 3.7 µM,22%
same,growth inhibition,[12]; at 11.0 µM,89% (active)
same,growth inhibition,[12]; at 33.0 µM,91% (active)
same,growth inhibition,[12]; at 100.0 µM,82% (active)
same,growth inhibition,[13]; at 1.2 µM,-20%
same,growth inhibition,[13]; at 3.7 µM,-7%
same,growth inhibition,[13]; at 11.0 µM,41%
same,growth inhibition,[13]; at 33.0 µM,84% (active)
same,growth inhibition,[13]; at 100.0 µM,81% (active)
same,growth inhibition,[14]; at 1.2 µM,-4%
same,growth inhibition,[14]; at 3.7 µM,-1%
same,growth inhibition,[14]; at 11.0 µM,52%
same,growth inhibition,[14]; at 33.0 µM,89% (active)
same,growth inhibition,[14]; at 100.0 µM,84% (active)
same,growth inhibition,[15]; [17],16%
same,growth inhibition,[15]; [18],84% (active)
same,growth inhibition,[15]; at 50.0 µM,45.4%
same,growth inhibition,[16]; at 1.2 µM,-6%
same,growth inhibition,[16]; at 3.7 µM,-1%
same,growth inhibition,[16]; at 11.0 µM,46%
same,growth inhibition,[16]; at 33.0 µM,85% (active)
same,growth inhibition,[16]; at 100.0 µM,80% (active)
